The results in this text go back to the supplement of paper PMC6555819.

The subject of one test is RARg homodimer (NR concentration 270 nM). Put plainly: PBM binding z-score (relative to random genomic background probes); higher = stronger binding; sequences stand for … in GC…GCGATTGACAGCGTAGAATGAAGG
In a few lines: (§1)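 Scanned fluorescence from custom Agilent 4×180K protein-binding microarrays was regression-normalized. Binding z-scores use random background probes as reference. Ligand-free nuclear receptor dimers were incubated on the arrays for 1 h and detected with antibodies against each partner (one per run).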
The sequence TCGCGTAGGTTAGGGGCATTCAGAATGGCGTCGA showed a PBM binding z-score of 0.26. Same read-out and setting: with CCGACTGGGGCAGAAAGGATACCATACCATCCGG the figure was 0.264; with ATCTCTAGGTAAAGATAGTTCAGGGAATGCAAAT, 0.846; with TAGCCTAGGTCGTGCGGGCCAGTATAGTGTCGGC, 0.719.

For the sequence GCGACTGGGGCAACAGCAGGTTACCATAACTTAA, the PBM binding z-score was 0.776. Still for that read-out and setting: with ACTAGCAGGCCAGGTTTGGGTCACTCAAACAAAG the figure was 0.836. Same read-out and setting: with TCTCGGAGGACAGGAAAGGTCAGAGCTCGACATC the figure was 4.39. In turn, CTCGAAAGGTCGTGCTCACGTGAGTATACCAAAC displayed a PBM binding z-score of 3.6.

For the sequence TGAATGAGGTTATAAGATAAGGGAACGTTGCAAA, the PBM binding z-score was 1.01.

The sequence TCTCGGAGGACACGAATGTCAGAGCTTTCCAGAG had a PBM binding z-score of 1.42. As to TCGAGTAGGCTAGGGGCATTCAGAATGGCGTCGA, the PBM binding z-score is -0.498.

The sequence CGAACGAGGGCATGAGCTGATAGCAAATGCCGAT had a PBM binding z-score of 1.39. The same measure, in the same setting: with TCTAGTTGGTCAAAAGTCACACACTCGAAATGCG the figure was 1.06; with CGTCTAAGGTCAGAGAGGTCAGTGAATGCCGAGT, 7.77; with CATCGGAGGACAGAAGGTCAGAGCTGTCCGCTTT, 2.93. Sequence ACAGACAGGTTAGTGAAGGTAACTCAGCTGGACG yielded a PBM binding z-score of 0.773. Sequence TCAGACAGGTGAAGGTAACGCAGGTACGCAGTCG yielded a PBM binding z-score of 0.419. Sequence CGAACTAGGTCAAGGTCAGTGAATCTCCGCACGC displayed a PBM binding z-score of 6.17.

The next test concerns RXRa DBDmut IVT, anti-RXR (DBD mutation: RXRa K156A/R161A, NR concentration 90 nM). Described as above. In a few lines:
as §1
Sequence CCTTACGGGTCAAGGTTTTAGCACGGGTGGTACG registered a PBM binding z-score of 0.499. Same read-out and setting: for ATCGAAAGGTCGTGAGGTGAGTGTACAGAAAGGC the value was 1.26; for TCTTGTAGATCGGCAGGTTAAGAAAGCTGGCCAA, 0.729; for ATCTCTAGGTAACAAGTTCAGTGTAAGAGAGGAC, 1.15. ATATGTAGGTTACATCCCGGTCATTCAGGCTATG showed a PBM binding z-score of 0.814. Still for that read-out and setting: with GCAGACAGGTGAGACGCAGGTAACTCAGGGTGGC the figure was -0.867; with TAGCCTAGGTCAGGTCGGGCCAGTATACGCTATA, -0.81; with GGAACGAGGGCAAAGTTGATCGCATCTGTCGACG, 2.72.

Take TGAATGAGGTTATAAGATCAGCGAACGTTGCAAA: the PBM binding z-score was 0.409. With CGAAGGAGGGCATGAGTTGATAGCAAATGCCGAT, the PBM binding z-score was 0.567.

The sequence CAAACTAGGTCACGAAAGGTCAATGTCGAATGAC returned a PBM binding z-score of 2.11.

Regarding GTACCACGGTGAATAGGTCGTTGATGAGTAGGCG, the PBM binding z-score is -0.3.

On to CCTTACGTGTCACTCCAGGTTATAGCATCGGAGT, for which the PBM binding z-score amounted to 1.09.

For the sequence TGACCAAGGTGAGCTGAGGTCGTTGATCCAACTC, the PBM binding z-score is -0.41.

Sequence TTACCAAGGCGAGCTGAGGTCGTTGATCCAACTC showed a PBM binding z-score of 0.038. Still for that read-out and setting: with ATACCAAGGTGGTCGTGAGGTCGTTGATACTAAC the figure was 0.422; with AGAATGAGGTTATACGTAGATCAGGGGAGAAAGT, 2.05. The sequence GCTAGTTGATCAGTAAAAGGTCACACACCGGTCG came in with a PBM binding z-score of 0.532. Turning to CAAACTAGGTCACCGGAAGTTCAAAGTCCGCATG, the PBM binding z-score amounted to 2.68.

As to GGAACGAGGGCAAAGATGATAGCATCTGTCGACG, the PBM binding z-score came to 2.33. Sequence TAGTCTAGGTCATGGGCCAGTATACCACGCGAAC displayed a PBM binding z-score of 0.663. CGTCCAACGTCAGAGAGGTCAGTGAATGCCGAGT showed a PBM binding z-score of 0.53.

TCGCGTAGGTTAGGGGCATTCAGAATGGCGTCGA had a PBM binding z-score of 0.518.

In the case of CCGACTGGGGCAGAAAGGATACCATACCATCCGG, the PBM binding z-score was -1.19. Still for that read-out and setting: with ATCTCTAGGTAAAGATAGTTCAGGGAATGCAAAT the figure was 0.0937; with TAGCCTAGGTCGTGCGGGCCAGTATAGTGTCGGC, -0.774; with GCGACTGGGGCAACAGCAGGTTACCATAACTTAA, -0.15. As to ACTAGCAGGCCAGGTTTGGGTCACTCAAACAAAG, the PBM binding z-score was -0.798. For the sequence TCTCGGAGGACAGGAAAGGTCAGAGCTCGACATC, the PBM binding z-score came out at 0.817. On the same count and under the same terms, for CTCGAAAGGTCGTGCTCACGTGAGTATACCAAAC the value was 1.95; for TGAATGAGGTTATAAGATAAGGGAACGTTGCAAA, 0.619; for TCTCGGAGGACACGAATGTCAGAGCTTTCCAGAG, 0.518.

Take TCGAGTAGGCTAGGGGCATTCAGAATGGCGTCGA: the PBM binding z-score is -0.0684. CGAACGAGGGCATGAGCTGATAGCAAATGCCGAT gave a PBM binding z-score of 1.96. On the same count and under the same terms, with TCTAGTTGGTCAAAAGTCACACACTCGAAATGCG the figure was 1.33; with CGTCTAAGGTCAGAGAGGTCAGTGAATGCCGAGT, 3.83. In the case of CATCGGAGGACAGAAGGTCAGAGCTGTCCGCTTT, the PBM binding z-score was -0.108. Consider ACAGACAGGTTAGTGAAGGTAACTCAGCTGGACG, for which the PBM binding z-score was -0.188. On the same count and under the same terms, for TCAGACAGGTGAAGGTAACGCAGGTACGCAGTCG the value was 0.772; for CGAACTAGGTCAAGGTCAGTGAATCTCCGCACGC, 2.29.
